Assay results reported in PubChem BioAssay (EPA / NIEHS).
Several values for one entry are separate records, joined by “and”; a condition that tells them apart may be missing. Equal entries are not always repeated. The source holds several records for some structures; these can differ, active in one and inactive in another. Activity calls are given as the source filed them. How the source made its calls: active means hit-call score of the fitted dose curve at least 0.9, where 1 is the maximum; inactive means score below 0.9.

Columns and labels:
[1] = ATG_ISRE_CIS: Attagene CIS-FACTORIAL HepG2 Assay for human Interferon Regulatory Factor 1 (IRF1) binding to an Interferon-Stimulated Response Element (ISRE) (AID 2282948); details: HepG2 ISRE cis-reporter (Attagene), mRNA transcription readout; actives raise or lower the signal
Outline: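 Read-out: fluorescent RT-PCR products resolved by capillary electrophoresis, reporting endogenous transcription factor activity via ISRE-driven reporter mRNA in transfected HepG2 cells dosed for 24 h; gain or loss fitted relative to DMSO.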

[2] = ATG_M_32_CIS: Attagene CIS-FACTORIAL HepG2 Assay for M32 Transcription Factor (Internal Marker) (AID 2282949); details: HepG2 Attagene cis-factorial M32 reporter, mRNA; actives raise or lower the signal;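 further: background control marker of the multiplexed CIS panel rather than a real target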
Outline: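 HepG2 human liver cells transiently transfected with cis-promoter-driven multiple reporter transcription units, dosed 24 h. Reporter mRNA quantified by RT-PCR, FAM-labelled primer extension, HpaI digest and capillary electrophoresis; bidirectional fit versus DMSO baseline.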

[3] = ATG_M_06_CIS: Attagene CIS-FACTORIAL HepG2 Assay for M06 Transcription Factor (Internal Marker) (AID 2282950); details: HepG2 Attagene CIS-FACTORIAL M06 internal marker reporter; actives raise or lower the signal
Outline: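 Internal background marker within multiplexed cis-reporter HepG2 system. Cells transiently transfected, dosed 24 h; reporter mRNA measured by RT-PCR, HpaI digestion and capillary electrophoresis. Bidirectional fit relative to DMSO.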

[4] = target: Hepatocyte nuclear factor 6 (Homo sapiens) (UniProt Q9UBC0); test: ATG_HNF6_CIS: Attagene CIS-FACTORIAL HepG2 Assay for human Hepatocyte Nuclear Factor 6 (HNF6) (AID 2282952); details: HepG2 Attagene cis-factorial HNF6 reporter transcription; actives raise or lower the signal
Chain of Hepatocyte nuclear factor 6 (Homo sapiens) (Q9UBC0 whole entry, looked up): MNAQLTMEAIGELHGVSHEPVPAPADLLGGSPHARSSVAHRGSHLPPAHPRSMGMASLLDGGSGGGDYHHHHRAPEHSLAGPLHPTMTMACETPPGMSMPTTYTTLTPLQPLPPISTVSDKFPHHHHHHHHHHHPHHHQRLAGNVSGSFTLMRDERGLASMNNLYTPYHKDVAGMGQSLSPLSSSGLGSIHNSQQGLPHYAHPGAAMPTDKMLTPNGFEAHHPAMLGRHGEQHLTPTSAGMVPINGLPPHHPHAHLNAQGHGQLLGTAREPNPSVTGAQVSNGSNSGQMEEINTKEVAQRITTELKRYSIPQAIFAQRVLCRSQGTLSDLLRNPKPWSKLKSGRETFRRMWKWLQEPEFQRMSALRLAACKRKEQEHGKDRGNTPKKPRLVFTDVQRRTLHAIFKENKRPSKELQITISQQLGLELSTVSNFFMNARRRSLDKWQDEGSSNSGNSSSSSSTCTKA
Outline: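 Activity values derive from bidirectional fitting against DMSO of reporter mRNA levels, measured by capillary electrophoresis of labelled RT-PCR products from HepG2 cells exposed 24 h.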

[5] = target: Heat shock factor protein 1 (Homo sapiens) (UniProt Q00613); test: ATG_HSE_CIS: Attagene CIS-FACTORIAL HepG2 Assay for human Heat Shock Transcription Factor 1 (HSE) (AID 2282953); details: HepG2 HSE cis-reporter, Attagene RNA transcription; actives raise or lower the signal
Chain of Heat shock factor protein 1 (Homo sapiens) (Q00613 whole entry, looked up): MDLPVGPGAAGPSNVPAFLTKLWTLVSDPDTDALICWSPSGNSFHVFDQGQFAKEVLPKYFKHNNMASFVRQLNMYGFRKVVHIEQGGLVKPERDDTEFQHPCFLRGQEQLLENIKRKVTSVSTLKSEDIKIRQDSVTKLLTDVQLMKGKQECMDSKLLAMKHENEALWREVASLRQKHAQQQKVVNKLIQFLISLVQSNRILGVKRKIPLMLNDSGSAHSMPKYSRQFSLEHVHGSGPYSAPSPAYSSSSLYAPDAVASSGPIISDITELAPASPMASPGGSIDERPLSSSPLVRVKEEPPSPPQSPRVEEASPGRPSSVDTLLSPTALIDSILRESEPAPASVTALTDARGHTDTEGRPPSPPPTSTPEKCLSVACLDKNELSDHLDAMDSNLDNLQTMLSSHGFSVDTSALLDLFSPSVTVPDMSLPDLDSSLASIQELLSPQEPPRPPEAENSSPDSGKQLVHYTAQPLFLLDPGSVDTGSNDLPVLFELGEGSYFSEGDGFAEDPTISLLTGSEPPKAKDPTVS
Outline: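 HepG2 cells transfected with cis-promoter reporter units sensing endogenous transcription factor activity; reporter mRNA quantified 24 h post-dose by RT-PCR and capillary electrophoresis of 6-FAM-labelled products. Bidirectional fitting against DMSO.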

[6] = ATG_MRE_CIS: Attagene CIS-FACTORIAL HepG2 Assay for human Metal Responsive Element (MRE) (AID 2282954); details: HepG2 MRE cis-reporter transcription, Attagene multiplex; actives raise or lower the signal
Outline: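 Measured here is mRNA induction from an MRE cis-element reporter in HepG2 after 24 h, quantified by fluorescence of labelled RT-PCR products on capillary electrophoresis; gain- and loss-of-signal fits use DMSO as baseline.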

[7] = ATG_PXRE_CIS: Attagene CIS-FACTORIAL HepG2 Assay for human Pregnane X Receptor Element (PXRE) (AID 2282957); details: HepG2 Attagene CIS-FACTORIAL PXRE reporter, mRNA; actives raise or lower the signal
Outline: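 Fluorescent capillary electrophoresis of amplified reporter cDNA gave the signal, collected 24 h after dosing HepG2 cells that held transfected cis-element reporter constructs.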

[8] = ATG_PBREM_CIS: Attagene CIS-FACTORIAL HepG2 Assay for human Phenobarbital-responsive Enhancer Module (PBREM) (AID 2282955); details: HepG2 PBREM cis-reporter, Attagene multiplexed transcription; actives raise or lower the signal
Outline: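 Endogenous transcription factor activity was read from reporter transcripts in transiently transfected human HepG2 liver cells after 24 h dosing. RT-PCR products were fluorescently labelled, HpaI-cut and sized by capillary electrophoresis; activity fitted bidirectionally against DMSO baseline.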

[9] = target: Paired box protein Pax-6 (Homo sapiens) (UniProt P26367); test: ATG_Pax6_CIS: Attagene CIS-FACTORIAL HepG2 Assay for human Paired Box 6 (PAX6) (AID 2282956); details: HepG2 CIS-FACTORIAL PAX6 reporter transcription, RNA readout; actives raise or lower the signal
Chain of Paired box protein Pax-6 (Homo sapiens) (P26367 whole entry, looked up): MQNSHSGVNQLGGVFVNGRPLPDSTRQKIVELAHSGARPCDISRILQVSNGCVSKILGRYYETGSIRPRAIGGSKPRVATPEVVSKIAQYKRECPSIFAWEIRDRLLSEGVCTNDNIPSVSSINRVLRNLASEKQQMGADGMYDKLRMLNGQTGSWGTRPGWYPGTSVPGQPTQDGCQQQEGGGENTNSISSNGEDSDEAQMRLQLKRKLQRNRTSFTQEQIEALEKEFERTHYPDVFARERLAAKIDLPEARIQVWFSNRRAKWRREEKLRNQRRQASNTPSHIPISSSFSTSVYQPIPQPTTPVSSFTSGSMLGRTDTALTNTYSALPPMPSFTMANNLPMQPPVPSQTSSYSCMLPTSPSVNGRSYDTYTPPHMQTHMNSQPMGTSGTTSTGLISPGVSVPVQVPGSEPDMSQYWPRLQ
Outline: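 Readout: reporter transcript fluorescence after RT-PCR and capillary electrophoresis. Cells: HepG2, transiently transfected with cis-regulated MRTUs. Exposure 24 h. Gain or loss of signal fitted bidirectionally relative to DMSO.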

Measured: AC50

CN(C)P(=O)(N(C)C)N(C)C
not listed: [8] | [9]
inactive: all other assays above

CN(C)N=O
active: [7] 100 µM and 55.8 µM
inactive: all other assays above

C(=NC1CCCCC1)=NC1CCCCC1
active: [1] 17.7 µM | [6] 33.4 µM | [8] 8.4 µM
inactive: all other assays above

O=C1CCCN1
inactive: all assays above

CC(C)CCCCCCOC(=O)c1ccccc1C(=O)OCCCCCCC(C)C
active: [7] 1.39 µM
not listed: [4]
inactive: all other assays above

O=C(O)C(F)(F)C(F)(F)C(F)(F)C(F)(F)C(F)(F)C(F)(F)F
inactive: [1] | [2] | [3] | [4] | [5] | [6] | [8] | [7]
active: [7] 40.2 µM

O=C(NCO)NCO
active: [7] 27.2 µM
inactive: all other assays above

O=C(OC1CCCCC1)c1ccccc1C(=O)OC1CCCCC1
active: [6] 23.5 µM | [7] 0.58 µM
not listed: [4]
inactive: all other assays above

O=C(Cl)c1ccc(Cl)cc1
not listed: [8]
inactive: all other assays above

CC(C)(C)c1cc(O)ccc1O
active: [5] 187 µM | [6] 120 µM | [9] 124 µM | [7] 4.27 µM
inactive: all other assays above

BrCCBr
not listed: [4] | [5] | [9]
inactive: all other assays above

CC(C)c1cccc(C(C)C)c1O
active: [7] 3.76 µM
inactive: all other assays above

N#Cc1ccccn1
not listed: [5]
inactive: all other assays above

CCC(=O)C(CC(C)N(C)C)(c1ccccc1)c1ccccc1 (stereo unspecified)
active: [7] 18.6 µM
not listed: [4] | [9]
inactive: all other assays above

OCc1ccco1
active: [7] 39.7 µM
inactive: all other assays above

Cn1sc(Cl)cc1=O
not listed: [9]
inactive: all other assays above

CCC(=O)c1ccccc1
inactive: all assays above
